Screening results (PubChem)
APOBEC3A inh = blocks human APOBEC3A ssDNA deamination; AID 493011; 330,000 compounds, 0.41% hits; inhibition, % at 20 µM; P31941; recombinant A3A, FAM/TAMRA ssDNA deamination fluorescence;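 active = at least 40% inhibition at 20 µM here, with at most 30% in a related deaminase screen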
A3G deaminase = blocks human APOBEC3G single-stranded DNA deamination; inhibition, % at 20 µM; recombinant A3G, ssDNA deamination FAM/TAMRA fluorescence; 330,000 compounds, 0.28% hits; AID 493012; Q9HC16;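 active = inhibition of at least 40% at 20 µM, with no more than 30% in the related APOBEC3A deaminase screen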
ALR inh = inhibitors of human sulfhydryl oxidase ALR; AID 485317; inhibition, % (test concentration not listed); 290,000 compounds, 3.8% hits; purified ALR, DTT oxidation, H2O2 HRP-luminol luminescence; P55789;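 active = mean replicate inhibition above about 79%, with every replicate also reaching it, limit read from the data; inconclusive = only one of the two criteria met; inactive = mean below limit and not every replicate reaching it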
Yeast superoxide = yeast age-related superoxide inhibition as caloric restriction mimetic; S. cerevisiae aged cells, superoxide DHE fluorescence; active compounds read low; superoxide response (% of plate mean), % at 10 µM; 330,000 compounds, 0.18% hits; AID 2690;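 active = superoxide response under a set limit, about three screen SD below normal, cut at about 65% in these data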;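 also: yeast aged for seven days with compound at 30 °C before DHE staining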
M18AAP inhibitor = PfM18AAP enzyme inhibition | inhibition, % at 7.35 µM | 290,000 compounds, 1.2% hits | recombinant PfM18AAP, H-Glu-NHMec fluorogenic cleavage | AID 1822;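 active = inhibition above the campaign mean inhibition over all tested compounds plus 3 SD, cut at about 28% in these data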
NRP1-CendR mod = NRP-1/CendR interaction modulation. O14786. FAM-RPARPAR peptide binding to NRP-1, fluorescence polarization. inhibition, % at 25 µM. 360,000 compounds, 0.85% hits. AID 602438;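 active = inhibition or corrected inhibition above about 18%, plus a signal ratio from 0.5 to 1.5, limit read from the data, passing the limit was not always enough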
A number is an active result; n = inactive; u = inconclusive; x = not tested or not shown. Only some compounds are listed: those with a hit (about 5.2% of all), similar ones and a draw of the others.

SMILES	APOBEC3A inh	A3G deaminase	ALR inh	Yeast superoxide	M18AAP inhibitor	NRP1-CendR mod
C[C@@H]1CN([C@H](C)CO)C(=O)CCCn2nncc2CO[C@H]1CN(C)S(=O)(=O)c1cn(C)cn1	x	x	x	x	x	26.9
O=C(CN1C(=O)CCC1=O)NNc1ccc2ccccc2c1	n	n	98	n	n	n
Cc1cccc(NNC(=S)Nc2ccccc2)c1	x	x	x	x	x	n
O=C(O)c1ccc(-n2c(-c3cc(-c4ccco4)[nH]n3)n[nH]c2=S)cc1	n	n	96	n	n	n
O=C(Cc1ccccc1)NCC(=O)OCC(=O)c1ccccc1Cl	n	n	77	n	n	n
CC(/C=N/n1c(-c2ccc(Cl)cc2)n[nH]c1=S)=C\c1ccco1	n	n	n	n	n	n
O=C(Nc1nncs1)c1ccc2c(c1)OCO2	n	n	n	n	28.7	n
Cn1c(CCNC(=O)OC(C)(C)C)n[nH]c1=S	n	n	95	n	n	n
COC(=O)c1[nH]c2cc(OC)ccc2c1NC(=O)c1ccc2c(c1)OCO2	n	n	n	n	n	20.7
C=CCNC(=O)CSc1nc2sccc2c(=O)n1-c1ccccc1	n	n	n	n	n	n
O=C(O)c1ccc(CSc2nc3ccccc3c(=O)n2-c2ccccc2)cc1	n	n	x	n	n	n
CN(Cc1ccccc1)C(=O)COc1ccc(C(C)(C)C)cc1	n	n	n	n	n	n
CNc1ccc(Br)cc(C(=O)/C=C/c2ccc3c(c2)OCO3)c1=O	n	n	n	n	28.4	n
COC(=O)c1c(NC(=O)/C=C/C(=O)O)sc(C)c1-c1ccc(C(C)C)cc1	n	n	n	n	n	n
Cc1nc(N)c(C#N)c(-c2cccnc2)c1C	n	n	x	n	n	n
COc1ccc(C(=O)NCCN=C2NS(=O)(=O)c3ccccc32)cc1	n	n	x	n	n	n
Cc1c([N+](=O)[O-])c(C(=O)Sc2ccc(Br)cc2)nn1C	n	n	99.2	n	n	n
COc1ccccc1Nc1nc(C)cs1	n	n	99	n	n	n
CC1(C)CC(=O)C(C(N)=NC(=O)c2ccc([N+](=O)[O-])cc2)=C(O)C1	n	n	89.3	n	n	n
COc1ccc(Cn2c(C3CC3)nc3ccc(NC(=O)c4cccnc4)cc3c2=O)cc1	n	n	n	n	n	32.5
CC(C)COCC(O)CCC(=O)NNC(=S)Nc1ccccc1 (stereo not given)	n	n	92.9	n	n	n
O=C1C2C3C=CC(O3)C2C(=O)N1N=C1CCCCC1 (stereo not given)	x	x	x	x	x	n
CN1CCSc2ccc(C(=O)NCc3ccccc3)cc21	n	n	n	n	n	n
Cc1sccc1C1C(C#N)=C(N)SC(N)=C1C#N	n	n	n	n	n	x
COc1ccc(-c2nc(CSCC(=O)N3CCC(C(N)=O)CC3)c(C)o2)cc1OC	n	n	99	n	n	n
SMILES	APOBEC3A inh	A3G deaminase	ALR inh	Yeast superoxide	M18AAP inhibitor	NRP1-CendR mod
CCOC(=O)Cc1c(C)nc2c(-c3ccc(Cl)cc3)c[nH]n2c1=O	n	n	97.8	n	n	n
COC(C[C@H]1O[C@@H]1[C@H](O)[C@H](C)OCc1ccccc1)OC	n	n	n	n	x	26.0
NC(=S)Nc1nc2ccccc2[nH]c1=O	n	n	n	n	n	x
O=C(NC(=S)NC(=O)c1ccccc1F)c1ccccc1F	n	n	89	n	n	n
Cc1csc(Nc2cccc3ccccc23)n1	n	n	n	n	n	n
Nc1ncnc2nc(SCc3ccc(Cl)cc3Cl)[nH]c12	n	n	n	n	n	n
O=C(NCc1ccccc1Br)c1ccc2c(c1)OCCO2	n	n	n	n	n	n
COc1ccc(N2CCN(C(=O)Cc3ccc(OC)c(OC)c3)CC2)cc1	n	n	87.9	n	n	n
COc1cccc(-c2nc(CS(=O)CC(=O)NCCc3ccccc3)c(C)o2)c1 (stereo not given)	n	n	99	n	n	n
